Measurements as given in PubChem BioAssay (EPA / NIEHS).
Activity calls are given as the source filed them. How the source made its calls: active means hit-call score of the fitted dose curve at least 0.9, where 1 is the maximum; inactive means score below 0.9.

Tests used:
[1] = target: Bile acid receptor (Homo sapiens) (UniProt Q96RI1); experiment: ATG_IR1_CIS: Attagene CIS-FACTORIAL HepG2 Assay for human Nuclear Receptor Subfamily 1 Group H Member 4 (NR1H4), IR1 submotif (AID 2282946); settings: IR1 reporter transcription, actives raise or lower the signal
How it was run: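 Transient MRTU transfection, HepG2; 24 h dosing; RNA → RT-PCR → 6-FAM primer extension → HpaI digest → capillary electrophoresis fluorescence. Gain/loss of signal fitted relative to DMSO.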

[2] = ATG_GRE_CIS: Attagene CIS-FACTORIAL HepG2 Assay for human Glucocorticoid Response Elements (GRE) (AID 2282947); settings: HepG2 GRE cis-reporter, Attagene multiplex mRNA; actives raise or lower the signal
How it was run: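 HepG2 cells transiently transfected with multiple cis-promoter reporter units measure endogenous TF activity; 24 h compound exposure. Reporter mRNA quantified by RT-PCR, FAM labelling, HpaI digestion and capillary electrophoresis; bidirectional fit vs DMSO baseline.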

[3] = ATG_ISRE_CIS: Attagene CIS-FACTORIAL HepG2 Assay for human Interferon Regulatory Factor 1 (IRF1) binding to an Interferon-Stimulated Response Element (ISRE) (AID 2282948); settings: HepG2 ISRE cis-reporter (Attagene), mRNA transcription readout; actives raise or lower the signal
How it was run: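 Quantitation relies on labelled RT-PCR fragments separated by capillary electrophoresis. Human HepG2 cells bearing cis-promoter reporter constructs were treated 24 h; DMSO served as baseline for bidirectional fitting.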

[4] = ATG_M_32_CIS: Attagene CIS-FACTORIAL HepG2 Assay for M32 Transcription Factor (Internal Marker) (AID 2282949); settings: HepG2 Attagene cis-factorial M32 reporter, mRNA; actives raise or lower the signal;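 further: background control marker of the multiplexed CIS panel rather than a real target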
How it was run: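 Following 24 h chemical exposure of HepG2 cells transiently expressing cis-promoter reporter constructs, reporter transcript levels were determined by RT-PCR with fluorescent labelling and capillary electrophoresis, then fitted bidirectionally against DMSO.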

[5] = ATG_M_06_CIS: Attagene CIS-FACTORIAL HepG2 Assay for M06 Transcription Factor (Internal Marker) (AID 2282950); settings: HepG2 Attagene CIS-FACTORIAL M06 internal marker reporter; actives raise or lower the signal
How it was run: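 Steps: transfect HepG2 with multiplexed cis-element reporter constructs; dose chemical 24 h; extract RNA with DNase treatment; reverse-transcribe, PCR-amplify, 6-FAM label, HpaI digest; separate fragments by capillary electrophoresis. Activity fitted both directions versus DMSO.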

[6] = target: Hypoxia-inducible factor 1-alpha (Homo sapiens) (UniProt Q16665); experiment: ATG_HIF1a_CIS: Attagene CIS-FACTORIAL HepG2 Assay for human Hypoxia Inducible Factor 1 (HIF1A) (AID 2282951); settings: HepG2 Attagene cis-factorial HIF1a reporter transcription; actives raise or lower the signal
How it was run: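 RT-PCR/capillary electrophoresis fluorescence readout of reporter transcripts from endogenous-TF-driven cis elements in transfected HepG2 cells, 24 h exposure; activity fitted in both directions against DMSO controls.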

[7] = target: Hepatocyte nuclear factor 6 (Homo sapiens) (UniProt Q9UBC0); experiment: ATG_HNF6_CIS: Attagene CIS-FACTORIAL HepG2 Assay for human Hepatocyte Nuclear Factor 6 (HNF6) (AID 2282952); settings: HepG2 Attagene cis-factorial HNF6 reporter transcription; actives raise or lower the signal
How it was run: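 Multiplexed mRNA reporter assay in transfected HepG2; 24 h dosing; RT-PCR plus capillary electrophoresis fluorescence; DMSO-referenced bidirectional curve fitting.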

[8] = target: Heat shock factor protein 1 (Homo sapiens) (UniProt Q00613); experiment: ATG_HSE_CIS: Attagene CIS-FACTORIAL HepG2 Assay for human Heat Shock Transcription Factor 1 (HSE) (AID 2282953); settings: HepG2 HSE cis-reporter, Attagene RNA transcription; actives raise or lower the signal
How it was run: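 Cells were transfected with cis-element-driven reporter constructs, dosed for 24 h, then total RNA was reverse-transcribed and reporter cDNA amplified, FAM-labelled and digested with HpaI. Fragments were resolved by capillary electrophoresis; gain or loss was fitted against DMSO.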

[9] = ATG_MRE_CIS: Attagene CIS-FACTORIAL HepG2 Assay for human Metal Responsive Element (MRE) (AID 2282954); settings: HepG2 MRE cis-reporter transcription, Attagene multiplex; actives raise or lower the signal
How it was run: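 HepG2 cells transiently transfected with multiple cis-element reporter units measure endogenous MTF1-driven transcription. After 24 h compound exposure, reporter mRNA is quantified by RT-PCR with 6-FAM labelling, HpaI digestion and capillary electrophoresis; bidirectional fits versus DMSO.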

[10] = ATG_PBREM_CIS: Attagene CIS-FACTORIAL HepG2 Assay for human Phenobarbital-responsive Enhancer Module (PBREM) (AID 2282955); settings: HepG2 PBREM cis-reporter, Attagene multiplexed transcription; actives raise or lower the signal
How it was run: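 Reporter mRNA read by RT-PCR, 6-FAM primer extension, HpaI digestion and capillary electrophoresis. Transfected HepG2 cells, 24 h compound exposure. Gain or loss of signal fitted bidirectionally relative to DMSO baseline.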

[11] = target: Paired box protein Pax-6 (Homo sapiens) (UniProt P26367); experiment: ATG_Pax6_CIS: Attagene CIS-FACTORIAL HepG2 Assay for human Paired Box 6 (PAX6) (AID 2282956); settings: HepG2 CIS-FACTORIAL PAX6 reporter transcription, RNA readout; actives raise or lower the signal
How it was run: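 After twenty-four hours of chemical exposure, transfected HepG2 cells are harvested for RNA. Cis-promoter reporter transcripts are amplified, fluorescently labelled and sized by capillary electrophoresis, with gain and loss of signal scored against DMSO.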

[12] = ATG_PXRE_CIS: Attagene CIS-FACTORIAL HepG2 Assay for human Pregnane X Receptor Element (PXRE) (AID 2282957); settings: HepG2 Attagene CIS-FACTORIAL PXRE reporter, mRNA; actives raise or lower the signal
How it was run: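 Cells: HepG2, transiently transfected reporter units under cis promoter control. Exposure: 24 h. Detection: reporter mRNA via RT-PCR/CE fluorescence; bidirectional fitting, DMSO-referenced.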

[13] = ATG_PPRE_CIS: Attagene CIS-FACTORIAL HepG2 Assay for human Peroxisome Proliferator-activated Response Element (PPRE) (AID 2282958); settings: HepG2 PPRE cis-element reporter, Attagene transcription factor profiling; actives raise or lower the signal
How it was run: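 Read-out: fluorescent reporter mRNA fragments resolved by capillary electrophoresis after RT-PCR. HepG2 cells carried transiently transfected PPRE-driven cis reporter constructs and were dosed for 24 h; gain or loss of signal fitted relative to DMSO.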

[14] = ATG_Sox_CIS: Attagene CIS-FACTORIAL HepG2 Assay for human SRY-box transcription factor (SOX) (AID 2282960); settings: HepG2 Attagene cis-factorial SOX reporter, mRNA; actives raise or lower the signal
How it was run: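 Read-out: fluorescent RT-PCR products of SOX1-linked reporter transcripts resolved by capillary electrophoresis, fitted bidirectionally against DMSO. Transiently transfected HepG2 cells, 24 h after chemical exposure, endogenous transcription factor activity.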

[15] = target: Transcription factor Sp1 (Homo sapiens) (UniProt P08047); experiment: ATG_Sp1_CIS: Attagene CIS-FACTORIAL HepG2 Assay for human Specificity Protein 1 (Sp1) (AID 2282961); settings: HepG2 Sp1 cis-reporter transcription, actives raise or lower the signal
How it was run: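 Read-out: fluorescence of 6-FAM-labeled, HpaI-digested RT-PCR products separated by capillary electrophoresis. HepG2 cells carried transfected cis-element reporter units and were exposed to chemicals for 24 h; gain or loss of signal fitted relative to DMSO.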

[16] = ATG_SREBP_CIS: Attagene CIS-FACTORIAL HepG2 Assay for human Sterol Regulatory Element Binding (SREBP) (AID 2282962); settings: HepG2 Attagene cis-factorial SREBP reporter, mRNA; actives raise or lower the signal
How it was run: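 Twenty-four hours after chemical dosing of transfected HepG2 cultures, reporter RNA was converted to cDNA, amplified, end-labelled with 6-FAM and resolved by capillary electrophoresis. Responses were fitted relative to DMSO.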

[17] = target: Signal transducer and activator of transcription 3 (Homo sapiens) (UniProt P40763); experiment: ATG_STAT3_CIS: Attagene CIS-FACTORIAL HepG2 Assay for human Signal Transducer and Activator of Transcription 3 (STAT3) (AID 2282963); settings: HepG2, Attagene cis-factorial STAT3 reporter transcription; actives raise or lower the signal
How it was run: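 HepG2 cells transiently transfected with cis-element-driven multiple reporter transcription units; after 24 h chemical exposure, reporter mRNA measured by RT-PCR, 6-FAM primer-extension labelling, HpaI digestion and capillary electrophoresis. Bidirectional fitting versus DMSO baseline.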

[18] = ATG_TA_CIS: Attagene CIS-FACTORIAL HepG2 Assay for human TA Basal Promoter (AID 2282964); settings: HepG2 Attagene CIS-factorial TA basal promoter reporter; actives raise or lower the signal
How it was run: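 Steps: transfect HepG2 with MRTUs; dose 24 h; isolate RNA, DNase-treat, reverse-transcribe; PCR and FAM-label reporter cDNA; digest with HpaI 2h at 37 C; run capillary electrophoresis. Activity fitted both directions against DMSO.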

[19] = ATG_RORE_CIS: Attagene CIS-FACTORIAL HepG2 Assay for human RAR-related Orphan Receptor Element (RORE) (AID 2282959); settings: HepG2 Attagene cis-factorial RORE reporter, mRNA; actives raise or lower the signal
How it was run: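 Readout: fluorescent reporter mRNA by RT-PCR plus capillary electrophoresis, 24 h after dosing transfected HepG2 cells. Endogenous transcription factor activity on a cis promoter element is measured. Gain or loss of signal fitted against DMSO.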

[20] = ATG_TCF_b_cat_CIS: Attagene CIS-FACTORIAL HepG2 Assay for human T-Cell-Factor with beta-catenin (TCF/b-cat) (AID 2282965); settings: HepG2 TCF/beta-catenin cis-reporter transcription, actives raise or lower the signal
How it was run: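 HepG2 cells transiently transfected with multiple cis-promoter-regulated reporter transcription units, so endogenous transcription factor activity is measured. Reporter mRNA read 24 hours after dosing by RT-PCR, fluorescent labelling and capillary electrophoresis; bidirectional fitting against DMSO.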

Measured: AC50

Heat shock factor protein 1 (Homo sapiens), sequence (Q00613 whole entry, looked up, the tested form may be a part): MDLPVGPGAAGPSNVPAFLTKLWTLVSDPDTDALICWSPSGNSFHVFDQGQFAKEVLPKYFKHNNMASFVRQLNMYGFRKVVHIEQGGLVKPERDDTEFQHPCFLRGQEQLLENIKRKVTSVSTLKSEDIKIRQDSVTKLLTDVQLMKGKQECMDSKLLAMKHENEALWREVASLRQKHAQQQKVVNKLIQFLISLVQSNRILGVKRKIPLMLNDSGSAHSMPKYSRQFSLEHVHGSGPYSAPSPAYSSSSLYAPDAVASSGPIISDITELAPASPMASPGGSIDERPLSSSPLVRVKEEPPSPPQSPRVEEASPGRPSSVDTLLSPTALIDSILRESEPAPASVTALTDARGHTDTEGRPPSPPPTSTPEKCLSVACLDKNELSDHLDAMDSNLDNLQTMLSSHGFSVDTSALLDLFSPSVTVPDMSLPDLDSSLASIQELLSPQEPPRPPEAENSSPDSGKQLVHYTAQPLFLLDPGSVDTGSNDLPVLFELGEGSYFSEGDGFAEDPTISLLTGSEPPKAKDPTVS
Transcription factor Sp1 (Homo sapiens), sequence (P08047 whole entry, looked up): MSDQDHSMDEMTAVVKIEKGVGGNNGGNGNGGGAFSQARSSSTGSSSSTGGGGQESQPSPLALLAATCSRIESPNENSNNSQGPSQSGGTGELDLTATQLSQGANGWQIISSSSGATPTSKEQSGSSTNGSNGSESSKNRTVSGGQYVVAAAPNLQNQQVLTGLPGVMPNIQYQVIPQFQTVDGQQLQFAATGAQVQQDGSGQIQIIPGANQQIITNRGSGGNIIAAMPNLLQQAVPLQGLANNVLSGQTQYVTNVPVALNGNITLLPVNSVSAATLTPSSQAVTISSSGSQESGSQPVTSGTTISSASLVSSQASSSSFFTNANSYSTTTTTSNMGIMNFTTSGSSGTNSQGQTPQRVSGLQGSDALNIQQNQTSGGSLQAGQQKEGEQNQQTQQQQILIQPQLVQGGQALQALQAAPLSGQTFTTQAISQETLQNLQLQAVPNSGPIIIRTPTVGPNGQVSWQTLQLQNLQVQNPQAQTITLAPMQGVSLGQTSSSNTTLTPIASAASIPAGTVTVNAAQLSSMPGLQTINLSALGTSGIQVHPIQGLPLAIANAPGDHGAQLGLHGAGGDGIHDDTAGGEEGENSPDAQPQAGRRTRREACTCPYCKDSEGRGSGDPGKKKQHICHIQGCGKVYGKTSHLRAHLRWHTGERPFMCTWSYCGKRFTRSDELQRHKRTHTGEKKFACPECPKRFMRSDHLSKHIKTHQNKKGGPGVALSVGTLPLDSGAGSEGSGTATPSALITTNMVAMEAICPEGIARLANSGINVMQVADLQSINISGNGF
Hypoxia-inducible factor 1-alpha (Homo sapiens), sequence (Q16665 whole entry, looked up): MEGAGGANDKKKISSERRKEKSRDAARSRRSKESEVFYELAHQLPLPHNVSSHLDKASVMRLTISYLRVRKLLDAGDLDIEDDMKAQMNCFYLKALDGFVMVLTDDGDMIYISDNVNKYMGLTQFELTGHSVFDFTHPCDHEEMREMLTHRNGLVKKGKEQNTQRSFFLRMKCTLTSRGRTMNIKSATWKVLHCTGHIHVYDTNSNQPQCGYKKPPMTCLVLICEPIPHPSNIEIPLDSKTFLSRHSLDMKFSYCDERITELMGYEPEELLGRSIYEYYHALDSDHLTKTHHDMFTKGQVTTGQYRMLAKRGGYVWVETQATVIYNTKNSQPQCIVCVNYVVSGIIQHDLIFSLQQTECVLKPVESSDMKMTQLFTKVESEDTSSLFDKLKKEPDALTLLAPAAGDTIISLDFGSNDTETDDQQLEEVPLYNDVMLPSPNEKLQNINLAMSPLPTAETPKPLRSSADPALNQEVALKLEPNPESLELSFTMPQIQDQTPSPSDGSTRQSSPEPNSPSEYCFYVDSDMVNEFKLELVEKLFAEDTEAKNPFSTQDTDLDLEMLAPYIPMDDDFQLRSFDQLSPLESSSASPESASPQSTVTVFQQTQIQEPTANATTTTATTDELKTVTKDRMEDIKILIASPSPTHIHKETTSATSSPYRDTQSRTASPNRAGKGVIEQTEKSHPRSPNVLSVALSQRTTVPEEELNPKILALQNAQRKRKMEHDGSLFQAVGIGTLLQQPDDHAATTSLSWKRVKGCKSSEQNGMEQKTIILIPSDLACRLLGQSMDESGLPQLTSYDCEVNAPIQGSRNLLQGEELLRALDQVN
Hepatocyte nuclear factor 6 (Homo sapiens), sequence (Q9UBC0 whole entry, looked up): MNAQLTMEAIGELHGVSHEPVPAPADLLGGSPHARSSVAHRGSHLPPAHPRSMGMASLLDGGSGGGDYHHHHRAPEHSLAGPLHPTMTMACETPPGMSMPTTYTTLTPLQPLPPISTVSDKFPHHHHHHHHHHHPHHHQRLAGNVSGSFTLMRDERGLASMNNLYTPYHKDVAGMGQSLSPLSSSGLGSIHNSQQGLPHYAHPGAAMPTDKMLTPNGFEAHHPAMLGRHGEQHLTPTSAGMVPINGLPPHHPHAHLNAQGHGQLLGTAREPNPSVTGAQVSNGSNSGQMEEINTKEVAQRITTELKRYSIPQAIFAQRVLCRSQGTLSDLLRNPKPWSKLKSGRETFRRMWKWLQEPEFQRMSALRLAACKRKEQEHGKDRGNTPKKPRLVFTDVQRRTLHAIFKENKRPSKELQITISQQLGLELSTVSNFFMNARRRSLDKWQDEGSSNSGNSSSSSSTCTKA
Bile acid receptor (Homo sapiens), sequence (Q96RI1 whole entry, looked up): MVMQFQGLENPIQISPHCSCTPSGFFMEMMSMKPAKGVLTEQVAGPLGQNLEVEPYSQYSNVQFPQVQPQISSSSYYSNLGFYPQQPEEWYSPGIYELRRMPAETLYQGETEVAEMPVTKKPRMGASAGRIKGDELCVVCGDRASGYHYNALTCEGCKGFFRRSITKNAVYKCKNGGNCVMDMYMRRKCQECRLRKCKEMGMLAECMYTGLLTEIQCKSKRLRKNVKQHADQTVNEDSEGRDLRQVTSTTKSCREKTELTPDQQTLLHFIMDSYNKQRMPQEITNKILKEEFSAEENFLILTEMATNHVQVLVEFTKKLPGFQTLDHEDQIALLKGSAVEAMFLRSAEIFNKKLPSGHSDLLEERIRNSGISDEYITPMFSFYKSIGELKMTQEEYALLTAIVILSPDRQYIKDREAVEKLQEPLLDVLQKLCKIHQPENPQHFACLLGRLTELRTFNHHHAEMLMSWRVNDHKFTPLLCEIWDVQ
Signal transducer and activator of transcription 3 (Homo sapiens), sequence (P40763 whole entry, looked up): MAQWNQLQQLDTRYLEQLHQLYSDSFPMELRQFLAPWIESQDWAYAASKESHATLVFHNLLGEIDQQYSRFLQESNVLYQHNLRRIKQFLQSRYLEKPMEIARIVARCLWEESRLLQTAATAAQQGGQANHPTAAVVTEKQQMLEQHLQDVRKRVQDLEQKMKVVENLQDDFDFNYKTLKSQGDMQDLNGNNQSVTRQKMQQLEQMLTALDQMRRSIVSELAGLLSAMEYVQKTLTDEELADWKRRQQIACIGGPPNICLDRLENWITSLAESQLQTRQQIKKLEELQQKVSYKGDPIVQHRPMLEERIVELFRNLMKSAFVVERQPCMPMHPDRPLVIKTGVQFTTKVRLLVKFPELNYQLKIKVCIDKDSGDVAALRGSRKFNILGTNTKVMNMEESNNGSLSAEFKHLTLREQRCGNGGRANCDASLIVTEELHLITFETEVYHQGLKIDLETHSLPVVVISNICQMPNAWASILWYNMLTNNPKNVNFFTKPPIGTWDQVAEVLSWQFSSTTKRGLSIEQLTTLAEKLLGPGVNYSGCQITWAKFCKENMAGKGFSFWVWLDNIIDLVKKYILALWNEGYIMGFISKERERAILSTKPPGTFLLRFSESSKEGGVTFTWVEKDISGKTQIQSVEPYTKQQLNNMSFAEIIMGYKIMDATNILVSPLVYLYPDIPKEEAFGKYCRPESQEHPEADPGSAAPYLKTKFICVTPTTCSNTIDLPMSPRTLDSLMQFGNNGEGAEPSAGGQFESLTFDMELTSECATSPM
Paired box protein Pax-6 (Homo sapiens), sequence (P26367 whole entry, looked up): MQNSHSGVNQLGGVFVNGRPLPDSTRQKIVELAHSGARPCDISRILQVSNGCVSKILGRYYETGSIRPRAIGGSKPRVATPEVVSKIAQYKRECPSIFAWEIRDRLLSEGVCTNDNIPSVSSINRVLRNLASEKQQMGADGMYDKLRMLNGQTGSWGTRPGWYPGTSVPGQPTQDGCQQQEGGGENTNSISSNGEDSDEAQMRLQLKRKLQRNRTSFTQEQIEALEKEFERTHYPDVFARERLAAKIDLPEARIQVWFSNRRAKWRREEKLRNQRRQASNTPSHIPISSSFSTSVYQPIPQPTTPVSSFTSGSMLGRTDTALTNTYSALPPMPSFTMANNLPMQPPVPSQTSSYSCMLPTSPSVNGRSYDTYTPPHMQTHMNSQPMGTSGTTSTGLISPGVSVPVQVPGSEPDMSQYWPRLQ

CCc1cc(Cc2cc(CC)cc(C(C)(C)C)c2O)c(O)c(C(C)(C)C)c1
active: [3] 17.4 µM | [6] 16.7 µM | [8] 18.5 µM | [9] 18.1 µM | [11] 16.6 µM | [12] 0.0355 µM | [13] 11.1 µM | [15] 11.1 µM | [18] 11.1 µM
not listed: [19] | [20]
inactive: all other assays above

CCCCCCCCCC(C)C=O (stereo not drawn)
active: [12] 51.1 µM
not listed: [13]
inactive: all other assays above

CC(=O)O[C@@H]1CC2CCC1(C)C2(C)C (stereo partly drawn)
not listed: [13]
inactive: all other assays above

Cc1c(C2(c3cc(Br)c(O)c(Br)c3C)OS(=O)(=O)c3ccccc32)cc(Br)c(O)c1Br
active: [12] 11 µM
not listed: [13]
inactive: all other assays above

CCC(C)c1cc([N+](=O)[O-])cc([N+](=O)[O-])c1OC(=O)OC(C)C (stereo not drawn)
active: [1] 27.4 µM | [3] 24.3 µM | [4] 49.2 µM | [8] 26.6 µM | [9] 34.8 µM | [11] 25.9 µM | [12] 0.731 µM | [14] 25.3 µM | [16] 25.1 µM | [17] 100 µM
inactive: all other assays above

COC(=O)c1ccc(OC)cc1
not listed: [13] | [19]
inactive: all other assays above

CCCCCCCCc1ccc(S(=O)(=O)O)cc1
active: [1] 175 µM | [4] 99.5 µM | [5] 155 µM | [7] 167 µM | [10] 99.5 µM | [11] 19.7 µM | [15] 186 µM | [16] 159 µM
not listed: [12] | [20]
inactive: all other assays above

NCC1CCCC(CN)C1 (stereo not drawn)
not listed: [19]
inactive: all other assays above

O=C1OC2(c3ccccc31)c1ccc(O)c(Br)c1Oc1c2ccc(O)c1Br
active: [10] 35.3 µM | [12] 15.9 µM
not listed: [13] | [19]
inactive: all other assays above

CC1=C(Br)C(=O)C(Br)=C/C1=C(/c1ccccc1S(=O)(=O)O)c1cc(Br)c(O)c(Br)c1C
active: [12] 26.2 µM
inactive: all other assays above

C=C(C)C(=O)OCC(CC)(COC(=O)C(=C)C)COC(=O)C(=C)C
active: [12] 10.6 µM
inactive: all other assays above

CCCCC1CCC(O)CC1 (stereo not drawn)
inactive: all assays above
